# Screening results from PubChem BioAssay.
# POLB inh – qHTS Assay for Inhibitors of DNA Polymerase Beta | Pol beta primer extension/strand displacement, fluorescence kinetic | Potency, µM (doses to about 114 µM), without a hit: at the highest dose activity change, negative = inhibition, actives largely listed as inhibitors | 340,000 compounds, 1.3% hits | AID 485314, 2010; further: potency means the concentration at half of the fitted maximal effect; on the % scale 0 is the no-effect control and ±100 the full control effect
#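 Kinetic readout of DNA synthesis with strand displacement by Pol beta. Compound and 10 nM enzyme sit 15 min at room temperature; 50 nM substrate starts the reaction, read immediately and at 10 min.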
# Pol kappa inh-1 – qHTS for Inhibitors of Polymerase Kappa; DNA polymerase kappa (Homo sapiens), Q9UBT6; purified Pol kappa, fluorescent DNA synthesis assay, 10 min; Potency, µM (highest dose often 107 µM), without a hit: top-dose activity, negative = inhibition, most hits filed as inhibitors; 400,000 compounds, 0.53% hits; AID 588579, 2011; further: potency means the concentration at half of the fitted maximal effect; on the % scale 0 is the no-effect control and ±100 the full control effect
#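 Pol kappa 10 nM + cpd, 15 min RT; start w/ substrate 50 nM final; fluorescence kinetic read, 0 and 10 min. Neg ctrl: buffer, no enzyme.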
# Pol eta inh-1 – qHTS for Inhibitors of Polymerase Eta. DNA polymerase eta (Homo sapiens), Q9Y253. recombinant Pol eta, fluorescent DNA replication assay. Potency, µM (top dose mostly 114 µM), inactives show at the highest dose activity change, negative = inhibition, usual class: inhibitors. 390,000 compounds, 1.2% hits. AID 588591, 2011; further: potency means the concentration at half of the fitted maximal effect; on the % scale 0 is the no-effect control and ±100 the full control effect
#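 Pol eta (10 nM) was preincubated with compounds for 15 min at room temperature, after which fluorescent replication substrate (50 nM final) was added to start the reaction. Fluorescence was read kinetically at 0 and 10 min.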
# WRN inhibitor – qHTS for Inhibitors of WRN Helicase | Bifunctional 3'-5' exonuclease/ATP-dependent helicase WRN (Homo sapiens), Q14191 | WRN helicase unwinding, fluorescent forked duplex, kinetic | Potency, µM (top dose mostly 114 µM), inactives show at the top dose activity change, negative = inhibition, hits mostly inhibitors | 360,000 compounds, 0.46% hits; further: potency means the concentration at half of the fitted maximal effect; on the % scale 0 is the no-effect control and ±100 the full control effect; nearly all actives have a fitted effect of over 55% in size
#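 Enzyme (20 nM final) and test compound sit together 15 min at room temperature before substrate addition. Substrate is a single-forked duplex oligonucleotide (100 nM) labelled with fluorophore and quencher, with 2 mM ATP; helicase unwinding raises red fluorescence, read kinetically.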
# FEN1 inhibitor – qHTS Assay for the Inhibitors of Human Flap endonuclease 1 (FEN1) | Recombinant FEN1 flap cleavage, fluorescence, 15 min | Potency, µM (doses to about 114 µM), for inactives: at the highest dose activity change, negative = inhibition, hits mostly inhibitors | 390,000 compounds, 0.35% hits | AID 588795, 2011; further: potency means the concentration at half of the fitted maximal effect; on the % scale 0 is the no-effect control and ±100 the full control effect; nearly all actives have a fitted effect of over 65% in size
# Target sequence (P39748 whole entry, looked up): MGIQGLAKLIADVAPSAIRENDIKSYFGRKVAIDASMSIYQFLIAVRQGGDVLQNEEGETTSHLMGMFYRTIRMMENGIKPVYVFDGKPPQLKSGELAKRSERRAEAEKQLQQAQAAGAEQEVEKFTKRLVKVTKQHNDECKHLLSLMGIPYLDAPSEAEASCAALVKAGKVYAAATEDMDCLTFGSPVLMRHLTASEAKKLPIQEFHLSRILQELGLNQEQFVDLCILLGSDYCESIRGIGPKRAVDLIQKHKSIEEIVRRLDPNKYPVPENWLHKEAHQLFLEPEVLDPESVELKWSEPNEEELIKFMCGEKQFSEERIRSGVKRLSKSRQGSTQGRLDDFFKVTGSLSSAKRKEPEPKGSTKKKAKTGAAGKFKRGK
#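 Quantitative HTS format: each compound was titrated, incubated with 10 nM nuclease for 15 min at room temperature, then challenged with flap substrate at 50 nM final. Signal change over 15 min gave concentration–effect curves.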
# Pol iota inh – qHTS for Inhibitors of Polymerase Iota; Pol iota fluorescent replication assay, 10 min; Potency, µM (doses to about 115 µM), inactives show at the top dose activity, negative = inhibition, most hits filed as inhibitors; 390,000 compounds, 1% hits; AID 588590, 2011; further: potency means the concentration at half of the fitted maximal effect
#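 Pol iota at 10 nM preincubated 15 min with compounds at room temperature; reaction started with fluorescent substrate, 50 nM final. Fluorescence read kinetically at 0 and 10 min; buffer-only wells as negative control.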
# GALK confirm – Confirmation Assay for Inhibitors of Human Galactokinase (GALK); AID 2015, 2009; Potency, µM (titrated, usually from 115 µM), for the others: at the top dose activity, negative = inhibition, usual class: inhibitors; purified GALK, Kinase-Glo ATP depletion luminescence; shares compounds with Pol eta inh-1; 150 compounds, 70% hits
# Redox cycling – Confirmatory Assay for Inhibitors of Human Galactokinase (GALK): Phenol-HRP redox assay counterscreen; shares compounds with Pol eta inh-1; Phenol red-HRP H2O2 redox cycling, absorbance 600 nm; Potency, µM (highest dose often 115 µM), inactives show top-dose activity change, negative = H2O2 signal, hits mostly inhibitors; 150 compounds, 40% hits; AID 2035, 2009
# HEK293 viability – Secondary Assay for Inhibitors of Human Galactokinase (GALK): HEK-293 Cell Viability Assay; AID 2547, 2010; shares compounds with Pol eta inh-1; HEK-293 viability, ATP luminescence (CellTiter-Glo), 24/48 h; Potency, µM (doses to about 46.1 µM), inactives show top-dose activity change, negative = cytotoxicity, hits mostly inhibitors; 170 compounds, 10% hits; further: potency means the concentration at half of the fitted maximal effect; on the % scale 0 is the no-effect control and ±100 the full control effect
# Pol kappa inh-2 – qHTS for Inhibitors of Polymerase Kappa: Confirmatory Assay for Cherry-picked Compounds. Potency, µM, most hits filed as inhibitors. AID 720501, 2013. 920 compounds, 76% hits. purified Pol-kappa, fluorescent strand-displacement substrate. shares compounds with Pol eta inh-1; further: potency means the concentration at half of the fitted maximal effect
# Pol eta inh-2 – qHTS for Inhibitors of Polymerase Eta: Confirmatory Assay for Cherry-picked Compounds; shares compounds with Pol eta inh-1; Potency, µM, most hits filed as inhibitors; Pol eta primer extension, TAMRA/BHQ fluorescence, 10 min; 2,600 compounds, 64% hits; further: potency means the concentration at half of the fitted maximal effect
# Active calls of the source: *; ? = inconclusive; / = no result given; [ ] = dose if it differs, or a comment. This is a sample that favours compounds with a hit; in the whole collection about 2.4% have one here. The call rests on the fitted dose curve; in most records, active means well fitted curve in the direction sought with a large enough effect; inconclusive means small, poorly fitted or top-dose-only effect, or another doubt; inactive means no such curve, though single readings can be large; an effect the other way counts as inactive or inconclusive.
SMILES,POLB inh,Pol kappa inh-1,Pol eta inh-1,WRN inhibitor,FEN1 inhibitor,Pol iota inh,others
O=C1NC(=O)N(CCC2=CCCCC2)C(=O)/C1=C\c1cccs1,?,-29%,20µM*,?,?,40µM*,Pol eta inh-2=?
O=C1NC(=S)N(Cc2ccco2)C(=O)/C1=C\c1cccs1,1.1µM*,/,/,/,/,/,GALK confirm=?;Redox cycling=2%;HEK293 viability=-2%
Cc1cc(/C=C2/C(=O)NC(=O)N(c3ccc(Br)cc3)C2=O)c(C)n1C,-29%,-12%,-11%,-10%,2%,-18%[58.9 µM],
O=[N+]([O-])c1cccc(O)c1,/,1%,-13%,-6%,-14%,-13%,
O=c1nc(/C=C/c2ccc(Cl)cc2Cl)cc(C(F)(F)F)[nH]1,-8%,-5%,32µM*,50µM*,-2%,?,Pol eta inh-2=?
CCc1ccc(N2C(=O)NC(=O)/C(=C/c3cccn3CCOc3ccc(C(C)CC)cc3)C2=O)cc1 (centres undefined),17%,-23%,-8%,-5%[57.1 µM],-10%,?,
CCCN1CCC[C@@H](c2cccc(C#N)c2)C1,13%[57.1 µM],/,-3%[57.1 µM],/,/,3%[58.9 µM],
C/C(=C/CCC(C)[C@H]1CC[C@@]2(C)C3=C(CC[C@]12C)[C@@]1(C)CCC(=O)C(C)(C)[C@@H]1CC3)C(=O)O (some centres undefined),-18%,-17%,79µM*,79µM*,50µM*,-26%,Pol eta inh-2=?
CCOc1ccc(-n2c(/C=C/c3ccccc3)nc3ccccc3c2=O)cc1,0%,-9%[60.1 µM],-13%,/,10%,5%,
O=C1NC(=O)N(c2ccc(F)cc2)C(=O)/C1=C/c1ccc(N2CCOCC2)cc1,1%,1%,-16%,-33%,1%,56%,
Cc1cccc(OCCn2cccc2/C=C2/C(=O)NC(=O)N(Cc3ccco3)C2=O)c1,32µM*,28µM*,22µM*,?,-33%,8.9µM*,Pol eta inh-2=76*
O=S(=O)(c1ccc(Cl)cc1)N1CCCCC1c1cccnc1 (centres undefined),22%,-10%,-2%,-5%,-18%,-14%,
O=C1NC(=O)N(c2ccccc2F)C(=O)/C1=C/c1ccc(Sc2nc3ccccc3[nH]2)o1,22µM*,22µM*,20µM*,22µM*,?,?,Pol kappa inh-2=27*;Pol eta inh-2=30*
CC(C)COP(=O)(c1ccc(N(C)C)cc1)C(O)c1ccc(Br)cc1 (centres undefined),?,7%[60.1 µM],-8%,-1%,5%,-8%,
